# Experimental data taken from PubChem BioAssay (NCATS).
# Where “and” joins values, the source holds several entries; their conditions need not be identical. Equal values may be shown once. Results filed as inconclusive are left out. A call without a number means that no potency is given here. Some compounds were tested as several samples or in several runs, with calls that do not always agree. Calls of active or inactive are those of the source. Unless noted, the call rests on the fitted dose curve.
# What was measured:
# [1] = A High-Content qHTS Against Drug Library for the Identification of Small Molecules that Inhibit DYT1 Early Onset Primary Dystonia-Associated Cell Pathology (AID 1645839)
# Summary of the method: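 Flp-In T-REx 293 cells with tetracycline-inducible EGFP-delE hTOR1A (WT EGFP-hTOR1A as reference), 800 cells/well; compound added with tetracycline, 48 h at 37 C. Fixed, permeabilized cells imaged; %pathology (punctate TorsinA) primary, cell count counterscreen.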
# [2] = target: Cytochrome P450 2D6 (Homo sapiens) (UniProt P10635); assay: Cytochrome P450 family 2 subfamily D member 6 (CYP2D6) small molecule antagonists: luciferase biochemical (cell-free) qHTS assay (AID 1645840; active means well fitted curve in the direction sought with a large enough effect in the repeat runs; an effect the other way counts as inactive or inconclusive; further: nearly all actives have a fitted effect of over 55% in size; further: potency means the concentration at half of the fitted maximal effect)
# Sequence of Cytochrome P450 2D6 (Homo sapiens) (P10635 whole entry, looked up): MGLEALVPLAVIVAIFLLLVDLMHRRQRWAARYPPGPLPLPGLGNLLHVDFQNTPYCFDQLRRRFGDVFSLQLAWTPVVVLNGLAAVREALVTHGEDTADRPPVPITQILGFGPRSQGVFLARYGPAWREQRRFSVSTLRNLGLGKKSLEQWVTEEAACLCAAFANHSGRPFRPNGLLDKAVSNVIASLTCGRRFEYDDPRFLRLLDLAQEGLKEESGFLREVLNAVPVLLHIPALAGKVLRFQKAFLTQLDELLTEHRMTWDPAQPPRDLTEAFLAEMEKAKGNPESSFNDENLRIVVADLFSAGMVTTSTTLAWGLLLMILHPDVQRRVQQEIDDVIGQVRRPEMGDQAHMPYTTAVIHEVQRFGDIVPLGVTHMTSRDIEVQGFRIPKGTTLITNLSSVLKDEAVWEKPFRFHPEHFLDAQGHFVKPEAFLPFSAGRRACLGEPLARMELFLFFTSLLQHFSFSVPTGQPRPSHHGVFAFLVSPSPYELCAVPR
# Summary of the method: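 P450-Glo luminescent screen: recombinant CYP2D6 enzyme–proluciferin substrate mix preincubated with compound 10 min at room temperature, then NADPH regeneration added for 1 h at room temperature. Detection reagent added for 20 min; luciferin light read as relative luminescence units.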
# [3] = target: Papain (Carica papaya) (UniProt P00784); assay: Primary qHTS assay for inhibitors of the protease papain (AID 1645873; active means well fitted curve in the direction sought with a large enough effect; an effect the other way counts as inactive or inconclusive;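 further: papain turnover of Z-FR-AMC read as the AMC fluorescence gain over 10 min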; further: potency means the concentration at half of the fitted maximal effect)
# Sequence of Papain (Carica papaya) (P00784 whole entry, looked up, the tested form may be a part): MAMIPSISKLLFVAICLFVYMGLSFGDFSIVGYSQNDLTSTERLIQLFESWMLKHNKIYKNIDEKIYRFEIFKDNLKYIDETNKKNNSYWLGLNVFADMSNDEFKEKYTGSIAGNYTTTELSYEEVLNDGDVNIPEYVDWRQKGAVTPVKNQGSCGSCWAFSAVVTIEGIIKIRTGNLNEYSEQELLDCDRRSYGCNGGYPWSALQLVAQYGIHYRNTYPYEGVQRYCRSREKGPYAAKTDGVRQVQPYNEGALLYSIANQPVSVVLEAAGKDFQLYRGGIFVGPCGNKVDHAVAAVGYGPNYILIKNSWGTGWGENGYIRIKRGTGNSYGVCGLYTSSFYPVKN
# [4] = Primary qHTS for inhibitors of nuclear receptor binding SET domain protein 2 (NSD2) in an RCH-ACV wild type WT cells (2C) (AID 1645877; active means well fitted curve in the direction sought with a large enough effect; an effect the other way counts as inactive or inconclusive; further: nearly all actives have a fitted effect of over 70% in size; further: potency means the concentration at half of the fitted maximal effect)
# [5] = Cytotoxicity counterscreen for inhibitors of SARS-CoV-2 cell entry (AID 1645845); further: nearly all actives have a fitted effect of over 50% in size
# Summary of the method: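 HEK293-ACE2 cells (Expi293F stably expressing human ACE2) seeded overnight, then compound for 1 h plus 48 h at 37C. Viability as ATP content by luminescence; normalized to wells with cells and media-only wells.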
# [6] = target: Cytochrome P450 2C9 (Homo sapiens) (UniProt P11712); assay: Cytochrome P450 family 2 subfamily C member 9 (CYP2C9) small molecule antagonists: luciferase biochemical (cell-free) qHTS assay (AID 1645842; active means well fitted curve in the direction sought with a large enough effect in the repeat runs; an effect the other way counts as inactive or inconclusive; further: nearly all actives have a fitted effect of over 55% in size; further: potency means the concentration at half of the fitted maximal effect)
# Sequence of Cytochrome P450 2C9 (Homo sapiens) (P11712 whole entry, looked up): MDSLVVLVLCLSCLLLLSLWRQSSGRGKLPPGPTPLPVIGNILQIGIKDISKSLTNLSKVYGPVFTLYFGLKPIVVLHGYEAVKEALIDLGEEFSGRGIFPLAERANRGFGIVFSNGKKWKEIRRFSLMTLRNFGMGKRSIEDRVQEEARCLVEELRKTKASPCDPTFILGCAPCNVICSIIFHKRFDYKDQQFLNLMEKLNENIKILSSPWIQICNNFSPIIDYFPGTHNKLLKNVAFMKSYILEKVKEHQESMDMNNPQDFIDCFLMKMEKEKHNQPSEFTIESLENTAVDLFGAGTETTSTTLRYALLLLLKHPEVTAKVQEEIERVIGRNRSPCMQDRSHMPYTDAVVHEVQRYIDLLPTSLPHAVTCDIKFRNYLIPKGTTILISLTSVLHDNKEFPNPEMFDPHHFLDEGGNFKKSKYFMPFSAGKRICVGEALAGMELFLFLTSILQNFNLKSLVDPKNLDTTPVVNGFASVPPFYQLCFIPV
# Summary of the method: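 Luminescence, after 20 min with luciferin detection reagent, reflected CYP2C9 turnover during a 1 h NADPH-driven reaction at 37C. Enzyme-substrate mix contained 0.4% bovine serum albumin and was preincubated with compound 10 min at room temperature.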
# [7] = Primary qHTS to identify inhibitors of SARS-CoV-2 cell entry (AID 1645846); details: activity change, negative = inhibition: at 57.1 µM (top of the series) unless noted; further: nearly all actives have a fitted effect of over 45% in size
# Summary of the method: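 Inhibition of spike-mediated entry was scored in human ACE2-transfected Expi293F cells. Particles were MLV-pseudotyped with Wuhan-Hu-1 S carrying a 19-aa C-terminal deletion; signal was luciferase after two days, scaled between spike PP and fusion-protein-free PP.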
# [8] = Primary qHTS for inhibitors of nuclear receptor binding SET domain protein 2 (NSD2) in an isogenic RCH-ACV NSD2 p.E1099K mutant (9B) (AID 1645876; active means well fitted curve in the direction sought with a large enough effect; an effect the other way counts as inactive or inconclusive; further: nearly all actives have a fitted effect of over 70% in size; further: potency means the concentration at half of the fitted maximal effect)
# [9] = VSVG counterscreen qHTS to identify inhibitors of SARS-CoV-2 cell entry (AID 1645847); further: potency means the concentration at half of the fitted maximal effect; nearly all actives have a fitted effect of over 65% in size
# Summary of the method: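 Luminescence from a luciferase reporter, normalised to bald particle and VSV-G pseudotyped particle wells, is the read-out. Cells are HEK293 expressing human ACE2, exposed to compound 1 h before a 48 h particle infection at 37 °C.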
# [10] = target: Rap guanine nucleotide exchange factor 3 (Homo sapiens) (UniProt O95398); assay: Confirmatory qHTS for agonist of cAMP-regulated guanine nucleotide exchange factor 3 (EPAC1) (AID 1645881; active means well fitted curve in the direction sought with a large enough effect; an effect the other way counts as inactive or inconclusive;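 further: EPAC1 catalysed release of BODIPY-GDP from Rap1B seen as fluorescence loss; nearly all actives have a fitted effect of over 75% in size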)
# Sequence of Rap guanine nucleotide exchange factor 3 (Homo sapiens) (O95398 whole entry, looked up): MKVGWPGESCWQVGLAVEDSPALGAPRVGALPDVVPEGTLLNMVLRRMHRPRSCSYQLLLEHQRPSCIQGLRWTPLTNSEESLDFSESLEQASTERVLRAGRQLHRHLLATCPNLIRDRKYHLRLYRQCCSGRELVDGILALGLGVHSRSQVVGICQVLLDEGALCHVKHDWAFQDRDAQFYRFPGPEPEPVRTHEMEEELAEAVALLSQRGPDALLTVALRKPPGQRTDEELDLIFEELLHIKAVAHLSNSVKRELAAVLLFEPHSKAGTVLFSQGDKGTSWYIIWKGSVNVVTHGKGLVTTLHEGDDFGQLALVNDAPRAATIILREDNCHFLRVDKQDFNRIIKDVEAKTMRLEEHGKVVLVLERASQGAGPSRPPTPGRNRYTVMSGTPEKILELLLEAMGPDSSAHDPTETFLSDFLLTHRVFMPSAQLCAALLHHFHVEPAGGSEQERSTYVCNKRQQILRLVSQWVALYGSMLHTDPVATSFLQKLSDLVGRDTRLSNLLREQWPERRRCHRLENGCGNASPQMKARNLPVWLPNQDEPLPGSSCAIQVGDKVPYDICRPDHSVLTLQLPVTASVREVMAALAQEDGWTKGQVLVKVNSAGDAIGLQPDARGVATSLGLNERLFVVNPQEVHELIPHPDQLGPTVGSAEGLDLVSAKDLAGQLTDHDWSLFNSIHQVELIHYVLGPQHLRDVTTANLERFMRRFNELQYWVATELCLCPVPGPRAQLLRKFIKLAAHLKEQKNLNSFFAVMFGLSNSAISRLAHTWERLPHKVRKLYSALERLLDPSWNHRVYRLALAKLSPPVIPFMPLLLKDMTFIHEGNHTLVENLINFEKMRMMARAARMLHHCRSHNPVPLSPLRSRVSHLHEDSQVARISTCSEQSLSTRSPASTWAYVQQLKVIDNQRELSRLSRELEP
# [11] = target: Rap guanine nucleotide exchange factor 4 (Homo sapiens) (UniProt Q8WZA2); assay: Confirmatory qHTS for agonist of cAMP-regulated guanine nucleotide exchange factor 4 (EPAC2) (AID 1645884; active means well fitted curve in the direction sought with a large enough effect; an effect the other way counts as inactive or inconclusive;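 further: nucleotide exchange releases bodipy-GDP from Rap1 and this lowers its fluorescence; nearly all actives have a fitted effect of over 65% in size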)
# Sequence of Rap guanine nucleotide exchange factor 4 (Homo sapiens) (Q8WZA2 whole entry, looked up): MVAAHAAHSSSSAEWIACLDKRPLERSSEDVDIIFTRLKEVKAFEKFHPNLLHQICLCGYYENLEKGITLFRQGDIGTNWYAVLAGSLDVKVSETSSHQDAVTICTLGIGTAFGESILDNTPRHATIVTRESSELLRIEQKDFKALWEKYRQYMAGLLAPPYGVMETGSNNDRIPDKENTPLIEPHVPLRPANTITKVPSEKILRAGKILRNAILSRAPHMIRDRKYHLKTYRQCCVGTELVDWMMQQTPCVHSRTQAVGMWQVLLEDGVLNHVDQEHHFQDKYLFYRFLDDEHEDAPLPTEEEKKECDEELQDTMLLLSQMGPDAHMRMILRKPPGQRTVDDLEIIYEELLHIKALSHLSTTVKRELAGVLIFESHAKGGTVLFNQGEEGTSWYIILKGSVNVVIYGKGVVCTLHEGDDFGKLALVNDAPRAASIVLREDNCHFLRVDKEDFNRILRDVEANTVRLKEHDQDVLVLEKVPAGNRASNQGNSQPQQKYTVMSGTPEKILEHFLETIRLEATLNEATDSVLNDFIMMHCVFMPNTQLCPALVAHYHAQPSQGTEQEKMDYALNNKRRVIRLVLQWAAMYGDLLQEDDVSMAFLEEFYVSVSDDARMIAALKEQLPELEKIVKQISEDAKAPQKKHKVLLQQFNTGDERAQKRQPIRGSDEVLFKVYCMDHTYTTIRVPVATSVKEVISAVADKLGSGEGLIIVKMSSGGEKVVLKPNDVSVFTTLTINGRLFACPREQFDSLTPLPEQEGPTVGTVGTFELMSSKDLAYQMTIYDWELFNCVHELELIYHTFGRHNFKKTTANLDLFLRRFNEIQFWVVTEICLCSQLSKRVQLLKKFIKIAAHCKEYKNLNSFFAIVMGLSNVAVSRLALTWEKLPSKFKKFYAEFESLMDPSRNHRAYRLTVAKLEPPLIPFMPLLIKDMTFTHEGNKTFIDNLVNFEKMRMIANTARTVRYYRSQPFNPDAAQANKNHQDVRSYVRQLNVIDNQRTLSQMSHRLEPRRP
# [12] = target: Rap guanine nucleotide exchange factor 4 (Homo sapiens) (UniProt Q8WZA2); assay: Confirmatory qHTS for antagonist of cAMP-regulated guanine nucleotide exchange factor 4 (EPAC2) (AID 1645885; active means well fitted curve in the direction sought with a large enough effect; an effect the other way counts as inactive or inconclusive; further: nearly all actives have a fitted effect of over 25% in size; further: potency means the concentration at half of the fitted maximal effect)
# [13] = target: Rap guanine nucleotide exchange factor 3 (Homo sapiens) (UniProt O95398); assay: Counterscreen qHTS for antagonist of cAMP-regulated guanine nucleotide exchange factor 3 (EPAC1) (AID 1645888; active means well fitted curve in the direction sought with a large enough effect; an effect the other way counts as inactive or inconclusive;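 further: fluorescence loss as bound BODIPY-GDP is released from Rap1B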)
# Summary of the method: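 Rap1B–BODIPY-GDP (250 nM) with 50 uM GDP; compounds pin-transferred to 9.74 nM–152 uM final (activator) or from 7.32 nM upwards (inhibitor). Fluorescence Ex/Em 480/540 nm read at 5 and 30 min, then after adding cAMP or buffer, at room temperature.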
# [14] = target: Catechol O-methyltransferase (Homo sapiens) (UniProt P21964); assay: Confirmatory Screen for Target Class Profiling of Small Molecule Inhibitors of Methyltransferases (AID 1745852); details: MTase-Glo luminescence, SAH detection, recombinant enzyme; measured here: COMT max response; stronger effect = lower value
# Sequence of Catechol O-methyltransferase (Homo sapiens) (P21964 whole entry, looked up): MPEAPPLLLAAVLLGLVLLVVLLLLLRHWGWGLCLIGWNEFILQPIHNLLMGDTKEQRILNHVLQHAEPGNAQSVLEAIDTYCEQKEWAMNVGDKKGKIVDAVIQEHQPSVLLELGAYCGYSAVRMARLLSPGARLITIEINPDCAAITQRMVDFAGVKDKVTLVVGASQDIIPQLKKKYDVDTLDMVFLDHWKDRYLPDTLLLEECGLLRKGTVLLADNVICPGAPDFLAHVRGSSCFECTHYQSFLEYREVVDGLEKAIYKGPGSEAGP
# [15] = target: Cytochrome P450 3A4 (Homo sapiens) (UniProt P08684); assay: Cytochrome P450 family 3 subfamily A member 4 (CYP3A4) small molecule antagonists: luciferase qHTS assay (AID 1645841; active means well fitted curve in the direction sought with a large enough effect in the repeat runs; an effect the other way counts as inactive or inconclusive; further: nearly all actives have a fitted effect of over 45% in size)
# Sequence of Cytochrome P450 3A4 (Homo sapiens) (P08684 whole entry, looked up): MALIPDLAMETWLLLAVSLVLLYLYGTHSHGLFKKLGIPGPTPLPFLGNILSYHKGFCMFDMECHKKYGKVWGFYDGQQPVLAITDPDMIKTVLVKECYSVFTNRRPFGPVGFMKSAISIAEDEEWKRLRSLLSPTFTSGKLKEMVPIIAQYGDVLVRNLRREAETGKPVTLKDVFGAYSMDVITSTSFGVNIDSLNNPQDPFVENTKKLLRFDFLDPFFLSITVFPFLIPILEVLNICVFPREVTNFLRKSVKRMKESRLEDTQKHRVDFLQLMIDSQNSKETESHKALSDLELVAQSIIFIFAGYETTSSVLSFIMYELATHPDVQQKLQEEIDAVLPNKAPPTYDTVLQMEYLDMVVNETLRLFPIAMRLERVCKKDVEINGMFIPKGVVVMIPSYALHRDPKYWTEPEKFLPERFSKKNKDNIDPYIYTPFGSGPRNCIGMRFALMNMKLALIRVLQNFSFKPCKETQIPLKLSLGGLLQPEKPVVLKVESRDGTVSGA
# Summary of the method: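 P450-Glo CYP3A4 enzyme with proluciferin substrate preincubated 10 min with compound at room temperature, then NADPH regeneration 1 h. Luciferin detection reagent added for 20 min; luminescence recorded. Ketoconazole positive control.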
# [16] = target: Rap guanine nucleotide exchange factor 3 (Homo sapiens) (UniProt O95398); assay: Confirmatory qHTS for antagonist of cAMP-regulated guanine nucleotide exchange factor 3 (EPAC1) (AID 1645880; active means well fitted curve in the direction sought with a large enough effect; an effect the other way counts as inactive or inconclusive; further: nearly all actives have a fitted effect of over 55% in size; further: potency means the concentration at half of the fitted maximal effect)
# Summary of the method: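 Nucleotide exchange uses 100 nM EPAC1, 250 nM RAP1B-BODIPY-GDP and 50 uM GDP, with compounds in a concentration-titration series. After 5 min at room temperature, fluorescence (480 nm ex/540 nm em) is read every 5 min for 30 min. Data are normalized to control ATA and DMSO.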
compound,measurement,setting,value
Cc1ccc(S(=O)(=O)N[C@@H](CCCCN)C(=O)CCl)cc1,Potency,[1],inactive
same,Potency,[2],17.2 µM (active)
same,Potency,[3],14.1 µM (active)
same,Potency,[4],inactive
Cc1ccc(O)c([C@H](CCN(C(C)C)C(C)C)c2ccccc2)c1,Potency,[5],inactive
C=CCN1CC[C@]23c4c5ccc(O)c4O[C@H]2C(=O)CC[C@@]3(O)[C@H]1C5,Potency,[1],inactive
same,Potency,[6],inactive
same,Potency,[5],inactive
same,"activity change, negative = inhibition",[7],2.17%
same,Potency,[8],inactive
COC1=CC(=O)C[C@@H](C)[C@]12Oc1c(Cl)c(OC)cc(OC)c1C2=O,Potency,[5],inactive
C=C(C)[C@H]1Cc2c(ccc3c2O[C@@H]2COc4cc(OC)c(OC)cc4[C@@H]2C3=O)O1,Potency,[2],inactive
same,Potency,[6],6.17 µM (active)
same,"activity change, negative = inhibition",[7],-94.7%
same,Potency,[3],inactive
same,Potency,[8],188 nM (active)
same,Potency,[4],0.15 µM (active)
O=C(O)C(=O)c1cn(Cc2ccccc2)c2ccc(-c3ccc(OC(F)(F)F)cc3)cc12,Potency,[6],16.9 µM (active)
same,Potency,[5],inactive
same,"activity change, negative = inhibition",[7],-24.2%
Cc1ccc(-c2nc3ccc(C)cn3c2CC(=O)N(C)C)cc1,Potency,[1],inactive
same,Potency,[6],inactive
same,Potency,[8],inactive
same,Potency,[4],inactive
CCc1ccc(CCOc2ccc(CC3SC(=O)NC3=O)cc2)nc1 (configuration not stated),Potency,[5],inactive
Clc1ccc(COC(Cn2ccnc2)c2ccc(Cl)cc2Cl)cc1 (configuration not stated),Potency,[2],0.219 µM (active)
same,Potency,[9],12.1 µM (active)
same,outcome,[10],inactive
same,outcome,[11],inactive
same,Potency,[12],44.1 µM (active) and inactive
same,outcome,[13],inactive
COc1ccc2c(c1OC)CN1CCc3cc4c(cc3C1C2)OCO4 (configuration not stated),Potency,[1],inactive
same,Potency,[2],0.0309 µM (active)
same,Potency,[6],19.5 µM (active)
same,Potency,[4],10.6 µM (active)
Cc1ccccc1N1C(=O)c2cc(S(N)(=O)=O)c(Cl)cc2NC1C (configuration not stated),Potency,[5],inactive
CC(=O)O[C@]1(C(C)=O)CC[C@H]2[C@@H]3C=C(Cl)C4=CC(=O)[C@@H]5C[C@@H]5[C@]4(C)[C@H]3CC[C@@]21C,Potency,[5],inactive
NC(=O)NO,Potency,[5],inactive
CNC(=O)c1ccc(N2C(=S)N(c3ccc(C#N)c(C(F)(F)F)c3)C(=O)C23CCC3)cc1F,Potency,[2],inactive
same,Potency,[6],16.9 µM (active)
same,Potency,[5],inactive
same,"activity change, negative = inhibition",[7],-17.3%
same,Potency,[4],16.6 µM (active)
Cc1sc2c(c1C)C(c1ccc(Cl)cc1)=N[C@@H](CC(=O)OC(C)(C)C)c1nnc(C)n1-2,Potency,[2],inactive
same,Potency,[6],10.7 µM (active)
same,Potency,[5],inactive
same,"activity change, negative = inhibition",[7],-18.3%
same,Potency,[8],372 nM (active)
same,Potency,[4],0.263 µM (active)
CC(CN1c2ccccc2Sc2ccccc21)N(C)C (configuration not stated),Potency,[5],inactive
CO[C@]12CC[C@@]3(C[C@@H]1[C@](C)(O)C(C)(C)C)[C@@H]1Cc4ccc(O)c5c4[C@@]3(CCN1CC1CC1)[C@H]2O5,Potency,[2],0.353 µM (active)
same,Potency,[8],6050 nM (active)
same,Potency,[4],6.79 µM (active)
N#CC(C#N)=Cc1ccc(O)c(O)c1,Potency,[1],inactive
same,Potency,[6],inactive
same,Potency,[3],inactive
same,Potency,[8],9440 nM (active)
same,Potency,[4],10.6 µM (active)
same,activity,[14],34.9%
CC1NCCOC1c1ccccc1 (configuration not stated),Potency,[1],inactive
same,Potency,[6],inactive
same,Potency,[8],inactive
same,Potency,[4],inactive
CC[C@@H](CO)NC(=O)[C@@H]1C=C2c3cccc4c3c(cn4C)C[C@H]2N(C)C1,Potency,[1],inactive
same,Potency,[2],12.3 µM (active)
same,Potency,[3],inactive
same,activity,[14],1.79%
CN(C)[C@@H]1C(=O)C(C(N)=O)=C(O)[C@@]2(O)C(=O)C3=C(O)c4c(O)cccc4[C@@](C)(O)[C@H]3C[C@@H]12,Potency,[1],inactive
same,Potency,[2],15.5 µM (active)
same,Potency,[5],inactive
same,Potency,[7],inactive
same,Potency,[8],inactive
same,Potency,[4],inactive
CNS(=O)(=O)CCc1ccc2[nH]cc(C3CCN(C)CC3)c2c1,Potency,[5],inactive
COc1ccc(-c2cc(=S)ss2)cc1,Potency,[5],inactive
CN1C[C@H](CNC(=O)OCc2ccccc2)C[C@@H]2c3cccc4c3c(cn4C)C[C@H]21,outcome,[15],inactive
same,Potency,[6],inactive
same,activity,[14],-5.5%
CCCC1CCCCN1 (configuration not stated),Potency,[1],inactive
same,Potency,[6],inactive
same,Potency,[5],inactive
same,Potency,[7],inactive
same,Potency,[8],inactive
same,Potency,[4],inactive
CC(CCc1ccccc1)NC(C)C(O)c1ccc(O)cc1 (configuration not stated),Potency,[2],0.195 µM (active)
same,Potency,[6],inactive
same,Potency,[5],inactive
same,Potency,[3],inactive
same,Potency,[8],inactive
same,Potency,[4],inactive
O=c1oc2ccccc2c(O)c1C(CC(O)c1ccc(-c2ccc(Br)cc2)cc1)c1ccccc1 (configuration not stated),Potency,[6],4.36 µM (active)
same,Potency,[8],inactive
same,Potency,[16],15.7 µM (active)
same,outcome,[10],inactive
same,outcome,[11],inactive
same,Potency,[12],44.1 µM (active)
CCC1(C2=NCCN2)Cc2ccccc2O1 (configuration not stated),Potency,[1],inactive
same,Potency,[6],inactive
same,Potency,[3],inactive
CN1CCN(C(=O)O[C@H]2c3nccnc3C(=O)N2c2ccc(Cl)cn2)CC1,Potency,[1],inactive
same,Potency,[6],inactive
same,Potency,[5],inactive
same,Potency,[7],inactive
same,Potency,[8],inactive
same,Potency,[4],inactive
C[C@H]1O[C@@H](O[C@H]2[C@@H](O)C[C@H](O[C@H]3[C@@H](O)C[C@H](O[C@H]4CC[C@@]5(C)[C@H](CC[C@@H]6[C@@H]5CC[C@]5(C)[C@@H](C7=CC(=O)OC7)CC[C@]65O)C4)O[C@@H]3C)O[C@@H]2C)C[C@H](O)[C@@H]1O,Potency,[2],inactive
same,Potency,[6],inactive
same,Potency,[8],16.8 nM (active) and 19.2 nM (active)
same,Potency,[4],42.2 nM (active) and 85.8 nM (active)
same,Potency,[16],inactive
same,outcome,[10],inactive
same,outcome,[11],inactive
CN1CCN(C(c2ccccc2)c2ccccc2)CC1,Potency,[5],inactive
N[C@@H]1C[C@H]1c1ccccc1,Potency,[1],inactive
same,Potency,[6],21.9 µM (active)
same,Potency,[8],inactive
C=C1C[C@@H]2[C@H](CC[C@]3(C)C(=O)CC[C@@H]23)[C@@]2(C)C=CC(=O)C=C12,Potency,[2],inactive
same,Potency,[8],16.8 µM (active) and 26.3 µM (active)
same,Potency,[4],11.9 µM (active) and 18.6 µM (active)
CC(C)C1CCC(C(=O)N[C@H](Cc2ccccc2)C(=O)O)CC1 (some centres not stated),Potency,[5],inactive
N[C@@H](Cc1ccc(Oc2cc(I)c(O)c(I)c2)c(I)c1)C(=O)O,Potency,[1],inactive
same,Potency,[2],19.5 µM (active)
same,Potency,[6],3.89 µM (active)
same,Potency,[8],inactive
same,Potency,[4],inactive
NP(N)(=O)NC(=O)c1ccc(F)cc1,Potency,[1],inactive
same,Potency,[2],inactive
same,Potency,[6],inactive
same,Potency,[8],inactive
same,Potency,[4],inactive
CCN(CC)CCCC(C)Nc1ccnc2cc(Cl)ccc12 (configuration not stated),Potency,[5],inactive
CN1CCN(C2=Nc3cc(Cl)ccc3Nc3ccccc32)CC1,Potency,[5],inactive
CN1CCc2cccc3c2[C@H]1Cc1ccc(O)c(O)c1-3,Potency,[5],inactive
NCCCC(O)(P(=O)(O)O)P(=O)(O)O,Potency,[5],inactive
Cc1[nH]cnc1CN1CCc2c(c3ccccc3n2C)C1=O,Potency,[5],inactive
CN1C(=O)CC(C)(c2ccccc2)C1=O (configuration not stated),Potency,[5],inactive
CC(COc1ccccc1)N(CCCl)Cc1ccccc1 (configuration not stated),Potency,[5],inactive
